Where “and” joins values, the source holds several entries; their conditions need not be identical. Identical values can stand only once. Hit rate of the full screen: of about 5,500 compounds, about 2,000 (36%) were called active. Roughly 18% stayed inconclusive and do not appear here. Cut-off read from the data, not from the text of the source: active = normalized growth mostly below about 0.91 (no sharp cut-off); inconclusive = no clear call, values can overlap the other calls; inactive = mostly above about 0.92. The list shows a part of the results.
Assay: chemical genetic growth profiling, strain panel (AID 1159580);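 note: tested at 20 µM; growth read once vehicle control cultures reached saturation at 30 °C; 1 = growth at the plate median or of vehicle wells; lower values mean less growth of the strain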
Conditions: growth OD

Measured: normalized growth

CN(C)c1nc(N)c(C(=O)N=C(N)N)nc1Cl
inactive: S. cerevisiae deletion strains, locus YAL013W, strain DEP1, stronger effect = lower value 1.01 | S. cerevisiae deletion strains, locus YAL040C, strain CLN3, stronger effect = lower value 1 | S. cerevisiae deletion strains, locus YBR021W, strain FUR4, stronger effect = lower value 1.01 | S. cerevisiae deletion strains, locus YBR229C, strain ROT2, stronger effect = lower value 1.01 | S. cerevisiae deletion strains, locus YCL029C, strain bik1, stronger effect = lower value 1.01 | S. cerevisiae deletion strains, locus YDL035C, strain GPR1, stronger effect = lower value 1.03 | S. cerevisiae deletion strains, locus YDL074C, strain BRE1, stronger effect = lower value 0.983 | S. cerevisiae deletion strains, locus YDL101C, strain DUN1, stronger effect = lower value 1.01 | S. cerevisiae deletion strains, locus YDL134C, strain PPH21, stronger effect = lower value 0.999 | S. cerevisiae deletion strains, locus YDL185W, strain tfp1, stronger effect = lower value 1.01 | S. cerevisiae deletion strains, locus YDL192W, strain arf1, stronger effect = lower value 1.01 | S. cerevisiae deletion strains, locus YDR101C, strain arx1, stronger effect = lower value 1 | S. cerevisiae deletion strains, locus YDR150W, strain NUM1, stronger effect = lower value 0.982 and 0.999 | S. cerevisiae deletion strains, locus YDR162C, strain NBP2, stronger effect = lower value 0.985 | S. cerevisiae deletion strains, locus YDR318W, strain mcm21, stronger effect = lower value 1.02 | S. cerevisiae deletion strains, locus YDR363W, strain ESC2, stronger effect = lower value 1 | S. cerevisiae deletion strains, locus YDR388W, stronger effect = lower value 1 | S. cerevisiae deletion strains, locus YDR502C, strain sam2, stronger effect = lower value 0.983 | S. cerevisiae deletion strains, locus YEL061C, strain CIN8, stronger effect = lower value 1.01 | S. cerevisiae deletion strains, locus YER002W, strain NOP16, stronger effect = lower value 1.01 | S. cerevisiae deletion strains, locus YER110C, stronger effect = lower value 1.02 | S. cerevisiae deletion strains, locus YER155C, strain BEM2, stronger effect = lower value 1.01 | S. cerevisiae deletion strains, locus YER167W, strain BCK2, stronger effect = lower value 1.02 | S. cerevisiae deletion strains, locus YGL078C, strain dbp3, stronger effect = lower value 0.989 | S. cerevisiae deletion strains, locus YGL086W, strain mad1, stronger effect = lower value 1.02 | S. cerevisiae deletion strains, locus YGL248W, strain PDE1, stronger effect = lower value 1 | S. cerevisiae deletion strains, locus YGR078C, strain PAC10, stronger effect = lower value 0.99 | S. cerevisiae deletion strains, locus YGR135W, strain pre9, stronger effect = lower value 0.967 | S. cerevisiae deletion strains, locus YGR229C, strain SMI1, stronger effect = lower value 1 | S. cerevisiae deletion strains, locus YGR252W, strain gcn5, stronger effect = lower value 1.02 | S. cerevisiae deletion strains, locus YHR030C, strain SLT2, stronger effect = lower value 1.01 | S. cerevisiae deletion strains, locus YHR079C, strain IRE1 (second series), stronger effect = lower value 1.01 | S. cerevisiae deletion strains, locus YHR094C, strain hxt1, stronger effect = lower value 0.998 | S. cerevisiae deletion strains, locus YHR129C, strain ARP1, stronger effect = lower value 1.01 | S. cerevisiae deletion strains, locus YHR200W, strain rpn10, stronger effect = lower value 1 | S. cerevisiae deletion strains, locus YIL066C, strain RNR3, stronger effect = lower value 1.02 | S. cerevisiae deletion strains, locus YIL073C, strain SPO22, stronger effect = lower value 1.07 | S. cerevisiae deletion strains, locus YIL125W, strain kgd1, stronger effect = lower value 1 | S. cerevisiae deletion strains, locus YIR030C, strain dcg1, stronger effect = lower value 0.998 | S. cerevisiae deletion strains, locus YJL095W, strain BCK1, stronger effect = lower value 0.997 | S. cerevisiae deletion strains, locus YJL134W, strain LCB3, stronger effect = lower value 1 | S. cerevisiae deletion strains, locus YJL168C, strain set2, stronger effect = lower value 1 | S. cerevisiae deletion strains, locus YJL187C, strain SWE1 (second series), stronger effect = lower value 0.988 | S. cerevisiae deletion strains, locus YJR043C, strain POL32, stronger effect = lower value 1.03 | S. cerevisiae deletion strains, locus YJR075W, strain HOC1, stronger effect = lower value 1.01 | S. cerevisiae deletion strains, locus YKL009W, strain mrt4, stronger effect = lower value 1.06 | S. cerevisiae deletion strains, locus YKL068W, stronger effect = lower value 0.997 | S. cerevisiae deletion strains, locus YKL085W, strain MDH1 (second series), stronger effect = lower value 1.01 | S. cerevisiae deletion strains, locus YKL085W, strain MDH1, stronger effect = lower value 1.01 | S. cerevisiae deletion strains, locus YKL190W, strain CNB1, stronger effect = lower value 1.01 | S. cerevisiae deletion strains, locus YKR001C, strain vps1, stronger effect = lower value 1.02 | S. cerevisiae deletion strains, locus YLR039C, strain RIC1, stronger effect = lower value 1.06 | S. cerevisiae deletion strains, locus YLR058C, strain SHM2, stronger effect = lower value 1.01 | S. cerevisiae deletion strains, locus YLR102C, strain apc9, stronger effect = lower value 1 | S. cerevisiae deletion strains, locus YLR262C, strain YPT6, stronger effect = lower value 1.04 | S. cerevisiae deletion strains, locus YLR268W, strain sec22, stronger effect = lower value 0.988 | S. cerevisiae deletion strains, locus YLR330W, strain CHS5, stronger effect = lower value 1.01 | S. cerevisiae deletion strains, locus YLR342W, strain FKS1 (second series), stronger effect = lower value 1.07 | S. cerevisiae deletion strains, locus YLR371W, strain rom2, stronger effect = lower value 1.01 | S. cerevisiae deletion strains, locus YLR418C, strain cdc73, stronger effect = lower value 0.925 | S. cerevisiae deletion strains, locus YML016C, strain PPZ1, stronger effect = lower value 1 | S. cerevisiae deletion strains, locus YML032C, strain rad52, stronger effect = lower value 1.03 | S. cerevisiae deletion strains, locus YML124C, strain tub3, stronger effect = lower value 0.999 | S. cerevisiae deletion strains, locus YMR078C, strain ctf18, stronger effect = lower value 1.01 | S. cerevisiae deletion strains, locus YMR223W, strain ubp8, stronger effect = lower value 1.02 | S. cerevisiae deletion strains, locus YMR263W, strain SAP30, stronger effect = lower value 0.988 | S. cerevisiae deletion strains, locus YMR307W, strain GAS1, stronger effect = lower value 1.06 | S. cerevisiae deletion strains, locus YNL067W, strain RPL9B, stronger effect = lower value 0.986 | S. cerevisiae deletion strains, locus YNL128W, strain TEP1, stronger effect = lower value 1.01 | S. cerevisiae deletion strains, locus YNL153C, strain GIM3, stronger effect = lower value 0.999 and 0.967 | S. cerevisiae deletion strains, locus YNL175C, strain NOP13, stronger effect = lower value 1.01 | S. cerevisiae deletion strains, locus YNL197C, strain WHI3, stronger effect = lower value 1 | S. cerevisiae deletion strains, locus YNL224C, strain SQS1, stronger effect = lower value 1.01 | S. cerevisiae deletion strains, locus YNL233W, strain BNI4, stronger effect = lower value 0.989 | S. cerevisiae deletion strains, locus YNL250W, strain rad50, stronger effect = lower value 1.01 | S. cerevisiae deletion strains, locus YNL271C, strain bni1, stronger effect = lower value 1.01 | S. cerevisiae deletion strains, locus YNL298W, strain CLA4, stronger effect = lower value 1.01 | S. cerevisiae deletion strains, locus YNL307C, strain MCK1, stronger effect = lower value 1.02 | S. cerevisiae deletion strains, locus YNL322C, strain KRE1, stronger effect = lower value 1.01 | S. cerevisiae deletion strains, locus YNR052C, strain pop2, stronger effect = lower value 1.02 | S. cerevisiae deletion strains, locus YOL006C, strain TOP1, stronger effect = lower value 0.981 | S. cerevisiae deletion strains, locus YOL012C, strain htz1 1.37 | S. cerevisiae deletion strains, locus YOL147C, strain pex11, stronger effect = lower value 1.01 | S. cerevisiae deletion strains, locus YOR061W, strain CKA2, stronger effect = lower value 1.01 | S. cerevisiae deletion strains, locus YOR069W, strain VPS5, stronger effect = lower value 1.01 | S. cerevisiae deletion strains, locus YOR083W, strain WHI5 (second series), stronger effect = lower value 1.01 | S. cerevisiae deletion strains, locus YOR136W, strain idh2, stronger effect = lower value 1 | S. cerevisiae deletion strains, locus YOR144C, strain elg1, stronger effect = lower value 1 | S. cerevisiae deletion strains, locus YOR184W, strain ser1, stronger effect = lower value 1.05 | S. cerevisiae deletion strains, locus YOR316C, strain cot1, stronger effect = lower value 1 | S. cerevisiae deletion strains, locus YPL055C, strain LGE1, stronger effect = lower value 0.956 | S. cerevisiae deletion strains, locus YPL241C, strain CIN2, stronger effect = lower value 0.999 | S. cerevisiae deletion strains, locus YPR119W, strain clb2, stronger effect = lower value 0.988 | S. cerevisiae deletion strains, locus YPR141C, strain kar3, stronger effect = lower value 0.999 | S. cerevisiae deletion strains, locus YPR163C, strain tif3, stronger effect = lower value 0.999 | S. cerevisiae deletion strains, locus YPR167C, strain met16, stronger effect = lower value 1 | S. cerevisiae deletion strains, strain wtn01, stronger effect = lower value 0.997 | S. cerevisiae strains, strain wild type, stronger effect = lower value 1.01

— PubChem BioAssay AID1159580 (chemical genetic matrix, 2015)
